For 40 compounds, Potency results are on record in PubChem BioAssay (Tox21).

Inconclusive results are not listed. A call without a number means that no potency is given here. Calls of active or inactive are those of the source. Calls come from the whole dose curve; as a rule, active = well fitted cell-killing curve with a large enough effect in the repeat runs; inconclusive = weak or mixed curves, or effect the other way; inactive = flat fitted curve, though single readings scatter.
Potency is the fitted concentration of half-maximal effect.

The nature of this experiment: Nuclear factor erythroid 2-related factor 2/antioxidant responsive element (Nrf2/ARE) small molecule agonists: qHTS cell viability counter screen in human keratinocytes (AID 1919968). Note: nearly all actives have a fitted effect of over 55% in size. The settings on record: KeratinoSens HaCaT ARE cells viability, CellTiter-Fluor, 24 h; series mostly up to 92.4 µM. In outline:
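KeratinoSens HaCaT cells, 1,500/well, preincubated 5 h, then exposed to compounds in DMSO for 23 h at 37 C/5% CO2. Viability read as CellTiter-Fluor fluorescence after 1 h, in the same wells as the ARE-luciferase read.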
(In qHTS, concentration-response curves come from the screen itself.)
`N#Cc1sc2c(=O)c3ccccc3c(=O)c=2sc1C#N`: the Potency is 6.11 µM (active). As for `C=CC(=O)OCC`, the entry is “inactive”. As to `Cc1c(Cl)c(=O)oc2cc(OP(=O)(OCCCl)OCCCl)ccc12`, the Potency entry is “inactive”. Regarding `O=C(CBr)Nc1ccc(Cl)cc1C(=O)c1ccccc1F`, the Potency entry was “inactive”.

For the compound `CC1=NNC(=O)N(/N=C/c2cccnc2)C1`, the Potency entry is “inactive”. As to `[O-][Cl+3]([O-])([O-])O`, the Potency result is “inactive”. As to `CCn1cc[n+](C)c1` (tested in a mixture with another compound), the Potency result is “inactive”. The entry for `CCOC(=O)C(Cl)Cc1cc(-n2nc(C)n(C(F)F)c2=O)c(F)cc1Cl` (stereo not given) is “inactive”.

With `COc1ccc(C(=O)c2c(C)n(CCN3CCOCC3)c3ccccc23)cc1`, the Potency result was “inactive”. In the case of `CSC(C)(C)/C=N/O`, the Potency result was “inactive”. The entry for `C=CCC1(C(C)CC)C(=O)NC(=O)NC1=O` (stereo not given) is “inactive”; for `CCOP(=O)(SC(C)CC)N1CCSC1=O` (stereo not given) it is “inactive”. As for `CCOP(=S)(OCC)Oc1cc(-c2ccccc2)on1`, the Potency entry was “inactive”. For the compound `CCNP(=S)(OC)O/C(C)=C/C(=O)OC(C)C` (stereo not given), the Potency entry is “inactive”. As for `COP(=O)(OC)O/C(C)=C/C(=O)N(C)C`, the entry is “inactive”; as for `CCOC(=O)CCN(SN(C)C(=O)Oc1cccc2c1OC(C)(C)C2)C(C)C`, “inactive”; as for `CN1C2CCC(C)(C)C1CC(OC(=O)C(O)(c1cccs1)c1cccs1)C2` (stereo not given), “inactive”.

As to `O=C1OC(=O)C2C1C1(Cl)C(Cl)=C(Cl)C2(Cl)C1(Cl)Cl` (stereo not given), the Potency entry is “inactive”. The entry for `C[C@H](CN1CCOCC1)C(C(=O)N1CCCC1)(c1ccccc1)c1ccccc1` is “inactive”. The entry for `NNCc1ccccc1` is “inactive”. As for `ClC(Br)Br`, the entry is “inactive”. Regarding `C#CC(C)(C)O`, the Potency entry was “inactive”. The figure for `CCN1CCC2(CC1)COc1cc3c(cc12)N(C(=O)c1ccc(-c2ccc(-c4nnc(C)o4)cc2C)cc1)CC3` is 25.2 µM (active); for `CNC(=O)O/N=C(\C)C(C)S(C)(=O)=O` (stereo not given) it is “inactive”; for `CCOC(=O)c1cn2nc(OP(=S)(OCC)OCC)cc2nc1C` it is “inactive”. Turning to `CC(C)(c1ccc(O)c(-c2ccccc2)c1)c1ccc(O)c(-c2ccccc2)c1`, the Potency is 13.7 µM (active). `CCC1(c2ccccc2)C(=O)N(COC)C(=O)N(COC)C1=O`: the Potency result was “inactive”.

With `CCS(=O)(=O)CCSP(=O)(OC)OC`, the Potency result was “inactive”.

Take `c1cc[n+]2c(c1)-c1cccc[n+]1CC2`: the Potency result is “inactive”. As for `O=C(Nc1ccccc1-c1ccc(Cl)cc1)c1cccnc1Cl`, the entry is “inactive”; as for `O=C(NC(O)C(Cl)(Cl)Cl)NC(O)C(Cl)(Cl)Cl` (stereo not given), “inactive”. As for `CNC(=O)Oc1cccc(N=CN(C)C)c1`, the entry is “inactive”. Turning to `ClCc1ccccc1Cl`, the Potency entry was “inactive”.

As for `CCOP(=S)(OCC)Oc1nc(Cl)n(C(C)C)n1`, the Potency result was “inactive”.

In the case of `CCOP(=S)(OCC)Oc1ccc(Cl)cc1Cl`, the Potency entry is “inactive”. On to `CC(C)O.CC(C)O.OCCN(CCO)CCO.OCCN(CCO)CCO.[Ti]`, for which the Potency entry was “inactive”. In the case of `CN(C)S(=O)(=O)N(SC(F)(Cl)Cl)c1ccccc1`, the Potency is 13.7 µM (active). The entry for `CNC(=O)O/N=C(/CSC)C(C)(C)C` is “inactive”. As for `C/C=C/C=O`, the entry is “inactive”; as for `CNC(=O)Oc1ccccc1C(C)C`, “inactive”.
